# Source: PubChem BioAssay (EPA / NIEHS)
# Values joined by “and” are separate entries in the source; they are usually repeats but may differ in a detail not shown here. Equal values may be shown once. Active and inactive are the calls of the source. How the source made its calls: active means hit-call score of the fitted dose curve at least 0.9, where 1 is the maximum; inactive means score below 0.9.
# How the values were obtained:
# [1] = read-out: Monocyte Chemoattractant Protein-1 (MCP1), CCL2 (gene 6347); assay: BSK_SAg_MCP1: BioMAP Diversity Plus: SAg Assay for Monocyte Chemoattractant Protein-1 (MCP1) Biomarker Activity (AID 2283090); conditions: primary human HUVEC with PBMC; actives raise or lower the signal
# Method in brief: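 MCP-1 levels in the endothelial–PBMC SAg co-culture were quantified by ELISA at 24 h post-dosing; both increases and decreases versus DMSO scored. Cytotoxicity monitored by SRB total protein in parallel cultures.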
# [2] = read-out: E-selectin (Homo sapiens) (UniProt P16581); assay: BSK_SAg_Eselectin: BioMAP Diversity Plus: SAg Assay for Eselectin Biomarker Activity (AID 2283091); conditions: primary human HUVEC with PBMC; actives raise or lower the signal
# Method in brief: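 Cell-surface E-selectin is read by ELISA at 24 h in the SAg co-culture of HUVEC and PBMC. Curves are fitted in both directions relative to DMSO. Parallel SRB total-protein staining tracks overt toxicity.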
# [3] = BSK_SAg_PBMCCytotoxicity: PBMC Cytotoxicity Assessment in the BioMAP Diversity Plus: SAg Assay (AID 2283093); conditions: primary human HUVEC with PBMC;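 further: PBMC viability measured as Alamar Blue reduction fluorescence at 546/580 nm; fitted both ways against DMSO so a hit may be loss or gain of signal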;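 on AC50: PBMC superantigen activated with SEB plus TSST-1 one hour after compound addition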
# Method in brief: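 HUVEC/PBMC co-culture; PBMC exposed to chemical 1 h before SEB and TSST-1 activation (20 ng/mL each), incubated 90 h, then Alamar Blue 6 h, fluorescence 546/580 nm. Bidirectional fit versus DMSO baseline.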
# [4] = read-out: Interleukin-8 (IL8), CXCL8 (gene 3576); assay: BSK_SAg_IL8: BioMAP Diversity Plus: SAg Assay for Interleukin-8 (IL8) Biomarker Activity (AID 2283094); conditions: primary human HUVEC with PBMC; actives raise or lower the signal
# Method in brief: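 In this co-culture of human umbilical vein endothelium with peripheral blood mononuclear cells, IL-8 is assayed by ELISA at 24 h. DMSO serves as baseline for bidirectional curve fitting.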
# [5] = BSK_SAg_Proliferation: Cell Proliferation Assessment in the BioMAP Diversity Plus: SAg Assay (AID 2283095); conditions: primary human HUVEC with PBMC;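 further: relative cell number as total protein by SRB absorbance in sub-confluent culture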
# Method in brief: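 Readout is SRB-stained protein (560 nm) in a primary human HUVEC and PBMC co-culture; sub-confluent cultures are read at 96 h. Activity is fitted bidirectionally using DMSO as baseline.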
# [6] = BSK_SAg_SRB: Viability Assessment in the BioMAP Diversity Plus: SAg Assay (AID 2283096); conditions: primary human HUVEC with PBMC;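 further: cells read one day after compound addition; hits may be either gain or loss of signal compared with DMSO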
# Method in brief: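 Human umbilical vein endothelial cells co-cultured with PBMC, read 24 h after compound dosing. Total protein measured by sulforhodamine B staining (0.1% SRB after 10% TCA fixation, absorbance 560 nm); bidirectional fit versus DMSO baseline.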
# [7] = read-out: Monokine induced gamma interferon (MIG), CXCL9 (gene 4283); assay: BSK_SAg_MIG: BioMAP Diversity Plus: SAg Assay for Monokine induced gamma interferon (MIG) Biomarker Activity (AID 2283092); conditions: primary human HUVEC with PBMC; actives raise or lower the signal
# Method in brief: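 Endothelial cells and PBMC were co-cultured, exposed to test chemicals, and sampled 24 h later. MIG was measured by ELISA, and responses were fitted in both directions relative to DMSO.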
# Chain of E-selectin (Homo sapiens) (P16581 whole entry, looked up): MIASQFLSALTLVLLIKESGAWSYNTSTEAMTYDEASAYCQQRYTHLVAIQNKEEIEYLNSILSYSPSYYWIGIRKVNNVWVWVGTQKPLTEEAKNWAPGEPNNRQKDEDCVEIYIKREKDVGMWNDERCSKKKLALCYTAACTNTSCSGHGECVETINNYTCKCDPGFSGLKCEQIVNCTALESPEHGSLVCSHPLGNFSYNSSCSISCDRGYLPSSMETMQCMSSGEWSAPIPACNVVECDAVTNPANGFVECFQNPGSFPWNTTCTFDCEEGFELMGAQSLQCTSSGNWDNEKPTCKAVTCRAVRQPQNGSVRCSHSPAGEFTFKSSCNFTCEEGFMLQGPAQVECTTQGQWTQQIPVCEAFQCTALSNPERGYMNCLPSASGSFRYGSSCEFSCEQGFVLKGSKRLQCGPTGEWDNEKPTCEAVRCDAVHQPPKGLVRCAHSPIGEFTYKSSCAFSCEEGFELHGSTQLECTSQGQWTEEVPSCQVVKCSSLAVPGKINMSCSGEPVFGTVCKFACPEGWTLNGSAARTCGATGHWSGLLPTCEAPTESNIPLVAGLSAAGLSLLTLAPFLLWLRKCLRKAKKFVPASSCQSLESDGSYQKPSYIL
compound,measurement,setting,value
O=S(=O)(O)C(F)(F)C(F)(F)OC(F)(F)C(F)(F)F,outcome,[1],inactive
same,outcome,[2],inactive
same,outcome,[3],inactive
same,outcome,[4],inactive
same,outcome,[5],inactive
same,outcome,[6],inactive
CC1=CC(C)C(C=O)C(C)C1 (stereo unspecified) (tested in a mixture with another compound),outcome,[1],inactive
same,outcome,[2],inactive
same,outcome,[3],inactive
same,outcome,[4],inactive
same,outcome,[5],inactive
same,outcome,[6],inactive
c1ccc(OCCOc2ccccc2)cc1,outcome,[1],inactive
same,outcome,[2],inactive
same,outcome,[7],inactive
same,outcome,[3],inactive
same,outcome,[4],inactive
same,outcome,[5],inactive
same,outcome,[6],inactive
CCCCOCCOCCO,outcome,[1],inactive
same,outcome,[2],inactive
same,outcome,[3],inactive
same,outcome,[4],inactive
same,outcome,[5],inactive
same,outcome,[6],inactive
CCn1cc(C(=O)O)c(=O)c2ccc(C)nc21,outcome,[1],inactive
same,outcome,[2],inactive
same,outcome,[3],inactive
same,outcome,[4],inactive
same,outcome,[5],inactive
same,outcome,[6],inactive
CCCO[Si](OCCC)(OCCC)OCCC,outcome,[1],inactive
same,outcome,[2],inactive
same,outcome,[3],inactive
same,outcome,[4],inactive
same,outcome,[5],inactive
same,outcome,[6],inactive
OCCN1CCOCC1,outcome,[1],inactive
same,outcome,[2],inactive
same,outcome,[7],inactive
same,outcome,[3],inactive
same,outcome,[4],inactive
same,outcome,[5],inactive
same,outcome,[6],inactive
C=C(C)C(=O)OCCC(F)(F)C(F)(F)C(F)(F)C(F)(F)C(F)(F)C(F)(F)C(F)(F)C(F)(F)F,outcome,[1],inactive
same,outcome,[2],inactive
same,outcome,[3],inactive
same,outcome,[4],inactive
same,outcome,[5],inactive
same,outcome,[6],inactive
C=C1CC/C=C(\C)CC[C@@H]2[C@@H]1CC2(C)C,AC50,[1],34.4 µM (active)
same,AC50,[2],20 µM (active)
same,AC50,[3],20 µM (active)
same,AC50,[4],32.3 µM (active)
same,AC50,[5],22.8 µM (active)
same,AC50,[6],33.1 µM (active)
O=C(O)C(F)(F)C(F)(F)C(F)(F)C(F)(F)C(F)(F)C(F)(F)C(F)(F)C(F)F,outcome,[1],inactive
same,outcome,[2],inactive
same,outcome,[3],inactive
same,outcome,[4],inactive
same,outcome,[5],inactive
same,outcome,[6],inactive
CC(C)CCCC(C)(C)O,outcome,[1],inactive
same,outcome,[2],inactive
same,outcome,[3],inactive
same,outcome,[4],inactive
same,outcome,[5],inactive
same,outcome,[6],inactive
CC(=O)OCC=C(C)CCC=C(C)CCC=C(C)C,outcome,[1],inactive
same,outcome,[2],inactive
same,outcome,[3],inactive
same,outcome,[4],inactive
same,outcome,[5],inactive
same,outcome,[6],inactive
OCC(F)(OC(F)(F)C(F)(OC(F)(F)C(F)(F)C(F)(F)F)C(F)(F)F)C(F)(F)F (stereo unspecified),AC50,[1],2.27 µM (active) and 1.92 µM (active)
same,AC50,[2],2.96 µM (active) and 3.23 µM (active)
same,AC50,[3],2.03 µM (active) and 1.97 µM (active)
same,AC50,[4],2.22 µM (active) and 2.66 µM (active)
same,AC50,[5],2.09 µM (active) and 2.02 µM (active)
same,AC50,[6],5.05 µM (active) and 3.37 µM (active)
c1ccc2c(c1)-c1ccc3ccc4cccc5cc-2c1c3c45,outcome,[1],inactive
same,outcome,[2],inactive
same,outcome,[3],inactive
same,outcome,[4],inactive
same,outcome,[5],inactive
same,outcome,[6],inactive
CC(=O)c1ccc(C)cc1,outcome,[1],inactive
same,outcome,[2],inactive
same,outcome,[7],inactive
same,outcome,[3],inactive
same,outcome,[4],inactive
same,outcome,[5],inactive
same,outcome,[6],inactive
NC(=O)c1c(Cl)cccc1Cl,outcome,[1],inactive
same,outcome,[2],inactive
same,outcome,[3],inactive
same,outcome,[4],inactive
same,outcome,[5],inactive
same,outcome,[6],inactive
C=CC(=O)OCC(CO)(COC(=O)C=C)COC(=O)C=C,AC50,[1],0.686 µM (active)
same,AC50,[2],0.333 µM (active)
same,AC50,[7],601 nM (active)
same,AC50,[3],0.0476 µM (active)
same,AC50,[4],0.219 µM (active)
same,AC50,[5],0.0305 µM (active)
same,AC50,[6],2.13 µM (active)
CCCCCCCCCC(=O)OCC,outcome,[1],inactive
same,AC50,[2],20 µM (active)
same,AC50,[3],34.1 µM (active)
same,outcome,[4],inactive
same,AC50,[5],33.5 µM (active)
same,outcome,[6],inactive
C=C(F)C(=O)OC(C(F)(F)F)C(F)(F)F,outcome,[1],inactive
same,outcome,[2],inactive
same,outcome,[3],inactive
same,outcome,[4],inactive
same,outcome,[5],inactive
same,outcome,[6],inactive
COC(=O)c1ccc(C(=O)OC)cc1,outcome,[1],inactive
same,outcome,[2],inactive
same,outcome,[3],inactive
same,outcome,[4],inactive
same,outcome,[5],inactive
same,outcome,[6],inactive
CC(=O)CCC=C(C)CCC=C(C)C,outcome,[1],inactive
same,outcome,[2],inactive
same,outcome,[3],inactive
same,outcome,[4],inactive
same,AC50,[5],20 µM (active)
same,outcome,[6],inactive
O=C1OC2(c3ccc(O)cc3Oc3cc(O)ccc32)c2ccccc21,outcome,[1],inactive
same,outcome,[2],inactive
same,outcome,[3],inactive
same,outcome,[4],inactive
same,AC50,[5],1.02 µM (active)
same,outcome,[6],inactive
